DRD3 antagonist – antagonists of human D3 dopamine receptor; P35462; D3R cells, DiscoveRx beta-arrestin luminescence, antagonist mode; active compounds read low; max response, negative = inhibition, %; actives 2.5% (n = 360,000); AID 652054; in the data active = max response below about -50%; inconclusive = no clear call, values can overlap the other calls; note: % is set by controls: 0 for no effect and ±100 for the full control effect
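Cells expressing the human receptor were seeded at 1500 cells/well, incubated overnight at 37 degrees C in 5% CO2, then exposed to library compounds with dopamine controls for 90 minutes at 37 degrees C before luminescent detection.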
DRD3 agonist – agonists of human D3 dopamine receptor. max activation, %. D3R DiscoveRx beta-arrestin cells, luminescence, 90 min. AID 652048. actives 0.58% (n = 410,000); in the data active = max activation above about 30%; note: 0% is about no effect
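Cells at 1500/well, incubated overnight, then treated with pinned compounds (dopamine as control) for 90 min at 37 degrees C. DiscoveRx reagent added for 30 - 60 minutes at room temperature; luminescence read.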
IL-1B inflam inh – blocks inflammasome-driven IL-1 beta release. actives 4.7% (n = 360,000). THP-1 LPS/ATP IL-1B secretion, AlphaLISA, 16 h; active compounds read low. AID 743279. activity change, % at 57.5 µM; in the data active = activity change below about -50%; inconclusive = mostly about -30% to -49%; note: % is set by controls: 0 for no effect and ±100 for the full control effect
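Secreted IL-1B measured by AlphaLISA bead assay after 16 h compound exposure of THP-1 cells; compounds (final up to 57.5 uM) added 1 h before LPS (250 ng/mL) and ATP (1.25 mM) stimulation; lower signal means less secretion.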
TDP1 cell CPT – growth inhibition of DT40 Tdp1-/-;hTDP1 cells with camptothecin (screen for TDP1 inhibitors). chicken DT40 Tdp1-/-;hTDP1 cells + 20 nM CPT, ATP luminescence, 48 h. Potency, µM (highest dose often 46.2 µM), for the others: at the highest dose activity change, negative = growth inhibition, actives largely listed as inhibitors. actives 12% (n = 420,000). AID 686979; note: potency is the fitted concentration of half-maximal effect; % is set by controls: 0 for no effect and ±100 for the full control effect; nearly all actives have a fitted effect of over 55% in size
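Chicken DT40 Tdp1-/- cells stably complemented with human TDP1 were seeded at 400 cells/well in medium containing 20 nM camptothecin, exposed to pin-transferred compounds, and grown at 37 °C for at least 48 hr. Viability was read as ATP luminescence.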
ClpP mod – qHTS Assay for Activators of ClpP; ATP-dependent Clp protease proteolytic subunit (Bacillus subtilis (strain 168)), P80244; purified B. subtilis ClpP, FRET peptide cleavage, 20 min; Potency, µM (highest dose often 57.5 µM), inactives show at the top dose activity change, negative = active; actives 1.9% (n = 340,000); active = well fitted falling curve with a large enough effect; inconclusive = small, poorly fitted or top-dose-only effect; inactive = no such curve, though single readings can be large or run the other way; note: potency is the fitted concentration of half-maximal effect; the source files actives as falling curves though it sought activators and does not explain the sign; nearly all actives have a fitted effect of over 65% in size
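ClpP 10 microg/mL final, pH 8 Tris/KCl buffer with BSA, glycerol, Tween-20; compound pinned in; FRET-FV substrate; RT 20 min; Ex320/Em430; ΔFRET vs ADEP 5.8 microM, DMSO, no enzyme.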
DT40 TDP1 no CPT – qHTS for Inhibitors of human tyrosyl-DNA phosphodiesterase 1 (TDP1): qHTS in cells in absence of CPT; DT40 Tdp1-/- hTDP1 cells, no CPT, ATP luminescence, 48 h; Potency, µM (doses to about 46.2 µM), inactives show at the highest dose activity change, negative = growth inhibition, actives largely listed as inhibitors; actives 15% (n = 420,000); AID 686978, 2013; note: potency is the fitted concentration of half-maximal effect; % is set by controls: 0 for no effect and ±100 for the full control effect; nearly all actives have a fitted effect of over 55% in size
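Readout: luminescence from CellTiter-Glo after 30 min in the dark at RT. Cells: DT40 Tdp1-/- with stable hTDP1, 400/well. Exposure: compounds alone, ≥48 hr, 37 °C.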
An asterisk follows results filed as active; ? = inconclusive; nt = not tested or not shown; ! = not active in a repeat; [ ] = remark or other dose. Rows were chosen to be rich in hits. Some 21% of all compounds tested hit in one or more screens of this group. Unless noted, calls come from the whole dose curve; as a rule, active = well fitted inhibition curve with a large enough effect; inconclusive = small, poorly fitted or top-dose-only effect; inactive = flat fitted curve, though single readings scatter.

SMILES	DRD3 antagonist	DRD3 agonist	IL-1B inflam inh	TDP1 cell CPT	ClpP mod	DT40 TDP1 no CPT
CC(=O)N1C[C@H]2CON(C)[C@H]2C[C@H]1c1cccc(-c2ccccc2C)c1	0.0	-10.4	4.6	-17.4%	-0.2%	-29.5%
CCC(=O)N1c2ccc(S(=O)(=O)N3CCC(C)CC3)cc2CC1C (stereo unspecified)	nt	1.1	nt	-29.3%	-0.2%	-27.4%
Cc1cc(N2CCN(C)CC2)nc2ccc(NC(=S)NCCN3CCc4ccccc4C3)cc12	-75.7*	-20.2	-1.4	?	-21.8%	?
COc1cc(/C=N/Nc2nc(N3CCCC3)nc(N3CCCC3)n2)ccc1O	33.7	-0.4	-8.9	-27.7%	-22.1%	?
O=C(NC1CCCCC1)c1cccc2c1C(=O)c1ccc(N3CCC(Cc4ccccc4)CC3)cc1S2(=O)=O	12.0	5.9	-9.5	?	0.9%	-26.1%
Fc1cccc(NC(=S)NNc2ccccc2)c1	-10.7	-5.2	0.0	3.26µM*	-2.0%	2.59µM*
CC(=O)Nc1ccc(N=c2cc([N+](=O)[O-])cc(Cl)n2O)cc1	2.8	7.9	-53.2*	?	nt	14.6µM*
Cc1ccc(/C=C/c2onc(C)c2S(=O)(=O)N2CCC(C(=O)N(CCC(C)C)Cc3ccco3)CC2)cc1	nt	1.4	nt	?	?	16.4µM*
CCOC(=O)Cn1cc2c(c1-c1ccc(Cl)cc1)c(=O)n(C)c(=O)n2C	nt	-6.5	nt	?	3.7%	?
Cc1cccc(OCC(=O)Nc2ccc3c4c(cccc24)CC3)c1C	23.5	3.9	33.3	11.6µM*	-4.1%	8.2µM*
CCOc1ccc(-c2nc3c(s2)CCc2onc(-c4ccc(OC)cc4)c2-3)cc1	9.4	0.5	24.6	-16.4%	?	?
COc1cc(CCC(=O)NNC(=O)c2cccc(Cl)c2)cc(OC)c1OC	7.5	3.6	0.6	13.5%	nt	-3.0%
COc1ccc(C(=O)Cn2cnc3ccccc3c2=O)cc1	4.3	3.5	-4.0	16.2%	nt	-19.4%
CCn1cc(C(=O)NCCc2ccc(OC)cc2)c(=O)c2ccc(C)nc21	-19.6	-3.0	7.5	?	nt	23.1µM*
CCOC(=O)c1c(C)[nH]c(C)c1S(=O)(=O)N1CCC(C(=O)Nc2ccc(C)c(N(C)C)c2)CC1	nt	9.6	nt	-25.7%	1.0%	?
COc1ccc(CNC(=O)CN2CCN(c3ccccc3O)CC2)cc1OC	-22.8	4.0	2.7	-16.5%	-3.9%	0.2%
CCCS(=O)(=O)N1CCC(C(=O)NCCOC)CC1	nt	-19.3	nt	-6.3%	0.9%	-32.7%
C#CCOCCOCCOCCNc1nc(N2CCN(C(=O)C(Cc3cc4ccccc4[nH]3)n3cc(C(N)C(C)CC)nn3)CC2)nc(N2CCN(C(=O)C(Cc3cc4ccccc4[nH]3)n3cc(C(N)C(C)CC)nn3)CC2)n1 (stereo unspecified)	?	-5.1	-26.5	16.4µM*	-10.7%	?
O=S(=O)(c1ccc(-c2ccon2)s1)N1CCN(CCN2CCOCC2)CC1	-7.2	-3.8	13.8	2.2%	0.1%	-15.6%
Cc1cc(NC(=O)CSc2nnc(CNc3ccc(F)cc3)n2C2CCCCC2)no1	-6.2	0.9	-8.6	10µM*	-1.6%	?
Cc1nc(C)c2c(=O)cc(-c3ccccc3)[nH]c2n1	11.3	-24.6	42.0	4.47µM*	-21.1%	5.62µM*
Cc1ccc(CNC(=O)c2c[nH]n3c(=O)c(Cc4ccc(Cl)cc4)c(C)nc23)cc1	nt	0.1	nt	?	4.1%	?
O=C(CSc1nc2ccccc2s1)N1CCN(C(=O)c2ccco2)CC1	42.1	-7.0	-2.8	-28.0%	0.8%	?
CCSc1ccc(C(=O)Nc2ccc(Br)cn2)cc1[N+](=O)[O-]	7.7	1.1	-28.0	-8.7%	1.7%	?
CCOC(=O)[C@H](CCc1ccccc1)N[C@H]1CCc2ccccc2N(CC(=O)O)C1=O	10.6	6.3	9.6	?	0.2%	21.1µM*!
SMILES	DRD3 antagonist	DRD3 agonist	IL-1B inflam inh	TDP1 cell CPT	ClpP mod	DT40 TDP1 no CPT
CS(=O)(=O)N1CCN(c2nc(-c3cccs3)nc3ccccc23)CC1	nt	nt	nt	15.8µM*	-7.4%	11.2µM*
CC(=O)c1ccc(OCC(O)CN2CCOCC2)cc1 (stereo unspecified)	-7.0	-3.9	-3.2	-6.2%	0.4%	-16.8%
Cc1ccc(/C=C/c2onc(C)c2S(=O)(=O)N2CCC(C(=O)NCc3ccco3)CC2)cc1	nt	-15.1	nt	-29.3%	-2.6%	-27.1%
COc1cccc(C(=O)NCC2Cc3c(F)ccc(-c4ncccn4)c3O2)c1OC (stereo unspecified)	nt	nt	nt	-7.0%[9.04 µM]	nt	?
COc1ccc(CN(C(=O)CSc2nnc(-c3c[nH]c4ccccc34)o2)c2ccc(F)cc2)cc1OC	39.9	9.5	-82.8*	8.2µM*	-8.7%	9.2µM*
Cn1nc(CC(=O)Nc2ccc3c(c2)CCC3)c2ccccc2c1=O	0.2	5.9	89.3	3.26µM*	-3.5%	1.64µM*
COc1ccc(-c2noc(=O)n2CC(=O)N2CCC(Cc3ccccc3)CC2)cc1	-1.6	0.7	-5.2	?	-0.3%	23.1µM*
O=C1CN(c2ccccc2)C(=S)N1C(=O)c1ccc(Br)cc1	10.1	1.6	-3.4	?	1.0%	-19.8%
Cc1csc[n+]1CC(=O)c1ccc(I)cc1	nt	nt	nt	15.8µM*	-2.0%	?
O=P(C1=C(N2CCOCC2)/C(=C\c2ccccc2)CC1)(N1CCOCC1)N1CCOCC1	8.2	1.8	-18.6	0.9%	-19.6%	-15.3%
CC1=NN(C(=O)COc2cc(C)ccc2C(C)C)C(O)(c2ccccc2)C1 (stereo unspecified)	5.3	-7.1	-22.5	5.8µM*	nt	25.9µM*
CC(C)(C)OC(=O)N1CCC(c2c(C(=O)NCCCN3CCc4ccccc4C3)cnn2-c2ccccc2)CC1	nt	-25.5	nt	?	-1.2%	23.1µM*
O=C(N/N=C/c1cc(Br)ccc1OC(=O)c1ccc(Br)cc1)c1ccncc1	6.2	5.6	112.8	4.61µM*	nt	6.51µM*
CCC1Nc2ncnc(N3CCOCC3)c2N(Cc2ccc(C)cc2)C1=O (stereo unspecified)	-2.5	6.0	38.0	-0.5%	-6.4%	-18.0%

Screening data (PubChem)
